Assay results taken from PubChem BioAssay (Tox21).
Values joined by “and” are separate entries in the source; they are usually repeats but may differ in a detail not shown here. Equal values may be shown once. Records with an inconclusive call do not appear. Where a call stands in place of a potency, no number is given. Where a structure was tested more than once in an assay, its records may differ in their call. Active and inactive are the calls of the source. Unless noted, the call rests on the fitted dose curve; in most records, active means well fitted curve in the direction sought with a large enough effect in the repeat runs; inconclusive means weak or mixed curves; inactive means no such curve, though single readings can be large; an effect the other way counts as inactive or inconclusive.

Tests used:
[1] = qHTS assay to identify small molecule antagonists of the estrogen related receptor (ERR) signaling pathway (AID 1224819;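 further: luminescence from an ERR-driven luciferase reporter measured with One-Glo reagent; series mostly up to about 46 µM; nearly all actives have a fitted effect of over 50% in size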)
Outline: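 Luminescence readout (One-Glo, 30 min, RT) of ERR cell line after 18 h compound exposure at 37 C; cells seeded 2,000/well, pre-incubated 6 h, compounds pinned from DMSO stocks.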

[2] = qHTS assay to identify small molecule agonists of the estrogen related receptor (ERR) signaling pathway (AID 1224820)
Outline: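 An ERR cell line provided by NTP was seeded at 2,000 cells per well and allowed to settle for 6 h before compounds in DMSO were added. After 18 h at 37 C, luciferase activity was measured by One-Glo luminescence.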

[3] = test system: estrogen-related receptor alpha (ERRalpha) with PGC-1alpha coactivator, human; experiment: qHTS assay to identify small molecule antagonists of the estrogen related receptor signaling pathway with the pleiotropic PPARgamma coactivator (PGC) (AID 1224821; calls by dose curve;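 further: series mostly up to about 46 µM; lower luminescence signal means antagonism of PGC/ERR signalling; nearly all actives have a fitted effect of over 50% in size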)
Outline: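 A PGC/ERR cell line supplied by NTP is seeded, allowed 6 h at 37 C, and treated with test compounds in DMSO for 18 h. Signal is then measured as luciferase luminescence using One-Glo.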

[4] = qHTS assay to identify small molecule agonists of the estrogen related receptor signaling pathway with the pleiotropic PPARgamma coactivator (PGC) (AID 1224823)
Outline: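 Compounds dissolved in DMSO are added by pin tool to PGC/ERR cells that have settled for 6 h, and incubation continues 18 h at 37 C. Reporter output is measured as One-Glo luminescence.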

[5] = qHTS assay to identify small molecule agonists of the RXR signaling pathway - cell viability counter screen (AID 1159529); further: nearly all actives have a fitted effect of over 50% in size; further: potency means the concentration at half of the fitted maximal effect
Outline: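 CellTiter-Glo luminescence gave viability in the wells also read for beta-lactamase. Cells (RXR-alpha-UAS-bla HEK 293T, 2% charcoal-stripped FBS medium) had 5 hr plating, then 16 hr compound exposure at 37 C; tetraoctyl ammonium bromide served as positive control.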

[6] = qHTS assay to identify small molecule antagonists of the retinoid acid receptor (RAR) signaling pathway - cell viability counter screen (AID 1159551); further: nearly all actives have a fitted effect of over 35% in size; further: potency means the concentration at half of the fitted maximal effect
Outline: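 C3RL4 RARE-luciferase line; cpds + retinol 1 uM final, 6 h, 37 C/5% CO2; CellTiter-Glo ATP luminescence, 30 min RT.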

[7] = qHTS assay to identify small molecule antagonists of the estrogen related receptor (ERR) signaling pathway from Tox21 library - cell viability counter screen (AID 1224834); further: nearly all actives have a fitted effect of over 30% in size; further: potency means the concentration at half of the fitted maximal effect
Outline: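 Multiplexed viability counter screen in ERR cells: 17.5 h compound exposure at 37 C, CellTiter-Fluor added, 30 min at 37 C/5% CO2, fluorescence read.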

[8] = molecular target: Luciferin 4-monooxygenase (Photinus pyralis) (UniProt P08659); experiment: qHTS assay to identify small molecule inhibitors of firefly luciferase (AID 1224835); further: series mostly up to about 120 µM; nearly all actives have a fitted effect of over 25% in size
Chain of Luciferin 4-monooxygenase (Photinus pyralis) (P08659 whole entry, looked up): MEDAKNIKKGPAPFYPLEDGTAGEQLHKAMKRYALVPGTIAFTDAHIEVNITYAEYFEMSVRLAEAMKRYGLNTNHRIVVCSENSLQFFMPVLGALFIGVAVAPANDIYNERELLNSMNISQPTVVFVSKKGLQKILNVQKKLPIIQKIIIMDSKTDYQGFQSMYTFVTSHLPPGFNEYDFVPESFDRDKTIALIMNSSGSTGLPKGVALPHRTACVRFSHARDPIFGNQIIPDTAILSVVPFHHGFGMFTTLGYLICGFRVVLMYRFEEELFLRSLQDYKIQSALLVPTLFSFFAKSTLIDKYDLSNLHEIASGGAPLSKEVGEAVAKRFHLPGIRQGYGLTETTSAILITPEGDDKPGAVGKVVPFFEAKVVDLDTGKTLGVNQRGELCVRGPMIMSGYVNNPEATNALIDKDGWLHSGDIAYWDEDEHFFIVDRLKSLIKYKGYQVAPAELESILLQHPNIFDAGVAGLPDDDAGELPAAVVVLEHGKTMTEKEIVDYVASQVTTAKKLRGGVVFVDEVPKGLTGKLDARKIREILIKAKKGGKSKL
Outline: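 Inhibition of purified Photinus luciferase is measured by luminescence. Substrate levels (D-luciferin, ATP) sit at their KM values. Each compound is tested in a concentration series.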

[9] = qHTS assay to identify small molecule agonists of the constitutive androstane receptor (CAR) signaling pathway - cell viability counter screen (AID 1224836); further: nearly all actives have a fitted effect of over 45% in size; further: potency means the concentration at half of the fitted maximal effect
Outline: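 Cell viability multiplexed with the CAR agonist screen: CellTiter-Fluor fluorescence after 23 hr at 37 C. HepG2-CYP2B6-hCAR cells got compounds at 15 concentrations with PK11195 at 0.75 uM final.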

[10] = qHTS assay to identify small molecule antagonists of the constitutive androstane receptor (CAR) signaling pathway - cell viability counter screen (AID 1224837); further: nearly all actives have a fitted effect of over 45% in size; further: potency means the concentration at half of the fitted maximal effect
Outline: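 Read-out: CellTiter-Fluor fluorescence after 23 hr at 37 C/5% CO2. Cells: HepG2 double-stable for hCAR and CYP2B6-2.2kb. Compounds tested at 15 concentrations in the presence of CITCO, final concentration 50 nM.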

[11] = qHTS assay to identify small molecule antagonists of the estrogen related receptor signaling pathway with the pleiotropic PPARgamma coactivator (PGC) from Tox21 10K library - cell viability counter screen (AID 1224840; active means well fitted cell-killing curve with a large enough effect in the repeat runs, not every such curve was filed as active; further: nearly all actives have a fitted effect of over 40% in size; further: potency means the concentration at half of the fitted maximal effect)
Outline: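 Fluorescence read-out of CellTiter-Fluor viability reagent, added after cells had been exposed to compound in DMSO for 17.5 h at 37 C; 30 min development at 37 C/5% CO2. Cells: PGC/ERR line, 2,000/well.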

[12] = molecular target: Thyrotropin receptor (Homo sapiens) (UniProt P16473); experiment: qHTS assay to identify small molecule agonists of the thyroid stimulating hormone receptor (TSHR) signaling pathway (AID 1224843; calls by dose curve; further: nearly all actives have a fitted effect of over 45% in size)
Chain of Thyrotropin receptor (Homo sapiens) (P16473 whole entry, looked up): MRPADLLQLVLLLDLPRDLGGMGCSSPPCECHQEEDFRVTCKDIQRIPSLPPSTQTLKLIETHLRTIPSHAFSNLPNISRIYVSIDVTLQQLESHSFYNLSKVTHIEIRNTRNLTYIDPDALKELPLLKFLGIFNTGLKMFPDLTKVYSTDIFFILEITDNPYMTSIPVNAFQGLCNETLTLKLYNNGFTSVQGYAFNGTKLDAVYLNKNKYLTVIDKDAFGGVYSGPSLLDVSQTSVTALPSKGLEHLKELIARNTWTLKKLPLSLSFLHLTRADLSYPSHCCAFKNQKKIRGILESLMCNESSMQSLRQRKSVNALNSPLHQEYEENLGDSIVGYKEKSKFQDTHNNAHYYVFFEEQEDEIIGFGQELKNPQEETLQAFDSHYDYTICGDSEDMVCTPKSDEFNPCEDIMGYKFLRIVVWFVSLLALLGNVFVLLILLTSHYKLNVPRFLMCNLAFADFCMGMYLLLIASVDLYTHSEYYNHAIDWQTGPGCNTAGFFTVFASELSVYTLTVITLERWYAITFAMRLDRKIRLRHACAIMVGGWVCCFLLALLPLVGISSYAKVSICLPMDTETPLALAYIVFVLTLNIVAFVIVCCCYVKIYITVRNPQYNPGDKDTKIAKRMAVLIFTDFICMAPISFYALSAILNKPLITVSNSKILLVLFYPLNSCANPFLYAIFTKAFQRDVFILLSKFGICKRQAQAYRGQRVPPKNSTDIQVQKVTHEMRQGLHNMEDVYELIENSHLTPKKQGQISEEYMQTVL
Outline: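 Agonist activity read as cAMP rise via d2/cryptate HTRF competition, 1 h room-temperature detection, in HEK293 cells expressing TSHR. Fifteen-point titrations, each run in triplicate, with a 30 min room-temperature incubation beforehand.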

[13] = qHTS assay to identify small molecule antagonists of the estrogen related receptor signaling pathway with the pleiotropic PPARgamma coactivator (PGC) from Tox21 10K library (AID 1224841; call rule not given here; further: series mostly up to about 92 µM; actives are mostly falling curves and most rising ones were filed inactive; nearly all actives have a fitted effect of over 50% in size)
Outline: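 Luminescence read-out (One-Glo luciferase reagent, 30 min at room temperature) from PGC/ERR cells exposed to DMSO-dissolved test compounds for 18 h at 37 C; cells, 2,000 per well, had been preincubated 6 h before compound transfer.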

[14] = qHTS assay to identify small molecule agonists of the estrogen related receptor signaling pathway with the pleiotropic PPARgamma coactivator (PGC) from Tox21 10K library (AID 1224842); further: nearly all actives have a fitted effect of over 15% in size
Outline: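 Luminescence from One-Glo (30 min, room temperature) measured after PGC/ERR cells had 18 h at 37 C with pinned compound (23 nL in DMSO). Cells had been seeded at 2,000 per well and pre-incubated 6 h.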

Structure (SMILES)	outcome [1]	outcome [2]	outcome [3]	outcome [4]	Potency [5]	Potency [6]	Potency [7]	Potency [8]	Potency [9]	Potency [10]	Potency [11]	Potency [12]	Potency [13]	Potency [14]
O=P1(N(CCCl)CCCl)NCCCO1 (centres undefined)	inactive	inactive	inactive	inactive										
CCC[N+]1(C)CCCCC1					inactive	inactive	inactive	inactive	inactive	inactive	inactive	inactive		
CC[N+]1(C)CCCC1					inactive	inactive	inactive	inactive	inactive	inactive	inactive			
CC(=O)O					inactive	inactive	inactive		inactive	inactive	inactive			
N#CS					inactive	inactive	inactive		inactive	inactive	inactive			
CCCCCCCCCCn1cc[n+](C)c1					inactive	inactive	inactive and 8.62 µM (active)	inactive		inactive	inactive			
Nc1ccccc1					inactive	inactive	inactive		inactive	inactive	inactive	inactive		
CCCC[n+]1ccccc1C					inactive	inactive	inactive	inactive	inactive	inactive	inactive			
O=S(=O)(O)O					inactive	inactive	inactive		inactive	inactive	inactive			
O=c1nc(O)n(Cl)c(=O)n1Cl					inactive	inactive	inactive	inactive	inactive	inactive	inactive		inactive	inactive
CCCC[N+]1(C)CCCCC1					inactive	inactive	inactive	inactive	inactive	inactive	inactive	inactive		
O=C(O)c1nc(Cl)ccc1Cl					inactive	inactive	inactive	inactive	inactive	inactive	inactive	inactive		
COP(=O)(OC)OC=C(Cl)Cl					inactive	inactive	inactive	inactive	inactive	inactive	inactive			
CCCC[n+]1cccc(C)c1					inactive	inactive	inactive	inactive	inactive	inactive	inactive			
CCCCCCCCCCCCCC[P+](CCCCCC)(CCCCCC)CCCCCC					8.75 µM (active) and 15.6 µM (active)	27.4 µM (active) and 27.5 µM (active) and inactive	17.3 µM (active) and 24.5 µM (active)	inactive	7.73 µM (active) and 9.77 µM (active)	12.2 µM (active) and 13.8 µM (active)	21.8 µM (active) and 21.9 µM (active)	inactive		
CCC[N+]1(C)CCCC1					inactive	inactive	inactive	inactive	inactive	inactive	inactive			
CN(C)[C@@H]1C(=O)C(C(N)=O)=C(O)[C@@]2(O)C(=O)C3=C(O)c4c(O)cccc4[C@@](C)(O)[C@H]3[C@H](O)[C@@H]12					inactive	inactive	inactive	inactive	inactive	inactive	inactive	inactive		
